{"source": "PubChem BioAssay (NCATS)", "key": {"[1]": {"test": "High-throughput drug toxicity screening in the BPDCN cell line Cal-1 (AID 1224825; call rule not given here)", "settings": "Cal-1 BPDCN cell viability, qHTS; at 45.8 µM (top of the series) unless noted", "in_short": "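Exponentially growing Cal-1 cells, 500 per well in phenol red-free RPMI with 10% FBS, were exposed to compounds for 48 h at 37 °C, 5% CO2. Viability was read by CellTiter-Glo luminescence and normalised to DMSO (100%) and 9.2 uM bortezomib (0%).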"}, "[2]": {"test": "qHTS assay for measurement of the activity of small molecule inhibitors on Zika virus induced Caspase-3 activity in human iPSC derived neural progenitor cells (hNPCs) (AID 1224857); further: nearly all actives have a fitted effect of over 65% in size", "in_short": "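Zika virus (2 FFU/cell) infection of human iPSC-derived NPCs, 6 h, following 1 h compound preincubation. Read-out: Caspase-Glo 3/7 luminescence.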"}, "[3]": {"test": "qHTS assay for measurement of the activity of small molecule inhibitors on Zika virus induced Caspase-3 activity in human astrocytoma cells (AID 1224859)", "in_short": "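Caspase activation in ZIKV-infected SNB-19 cells (2 FFU/cell, 6 h) measured by Caspase-Glo 3/7 luminescence after 30 min RT; compound pre-incubated 1 h; normalised to uninfected and infected controls.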"}, "[4]": {"test": "qHTS Screen of the MIPE 4.0 Collection Against Ewings Sarcoma (EW8) (AID 1259255); further: nearly all actives have a fitted effect of over 35% in size", "in_short": "(§1)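 Measured: ATP luminescence (CellTiter-Glo) 10 min after reagent addition, following 48 h drug treatment. Relative luciferase units converted to percent activity, with no-cell wells as full and DMSO wells as zero inhibition.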"}, "[5]": {"test": "qHTS assay to identify small molecule inhibitors of chordoma cells - UCH-2 (AID 1259356)"}, "[6]": {"test": "qHTS Screen of the MIPE 4.0 Collection Against Ewings Sarcoma (TC32) (AID 1259256)", "in_short": "as §1"}, "[7]": {"test": "qHTS assay to identify small molecule inhibitors of chordoma cells - UCH-1 (AID 1259355)", "in_short": "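Luminescent ATP read-out (CellTiter-Glo, 30min at room temperature) measured viability of UCH-1 cells exposed for 48hr to test drugs at 15 concentrations, co-dosed with a five-agent combination of auranofin, camptothecin, doxorubicin, rubitecan and topotecan.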"}, "[8]": {"test": "P-glycoprotein substrates identified in KB-8-5-11 adenocarcinoma cell line, qHTS therapeutic library screen (AID 1346987)", "in_short": "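Steps: plate 500 KB-8-5-11 cells/well in DMEM + 10% FCS (colchicine removed); pin compounds in dose-response; incubate 72 h, 37 degree C, 5% CO2; add CellTiter-Glo, 5 min; read luminescence.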"}, "[9]": {"test": "Natriuretic polypeptide receptor (hNpr1) antagonism - Pilot counterscreen GloSensor control cell line (AID 1347045; calls by dose curve)", "in_short": "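Luminescence was read before and 20 min after adding 50 uM SNP, which stimulates soluble guanylyl cyclase. The HEK293 cells expressing the GloSensor cGMP sensor had been preloaded with 2% reagent for 2 h and treated with compound.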"}, "[10]": {"test": "qHTS Screen of the MIPE 4.0 Collection Against Ewings Sarcoma (TC71) (AID 1259253)", "in_short": "as §1"}, "[11]": {"test": "Identifying Small Molecule Inhibitors of Pancreatic Cancer Stem Cells (A2780, Spheroid) (AID 1259357)", "settings": "Potency: A2780 spheroid viability", "in_short": "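Cytotoxicity read by CellTiter-Glo luminescence after 48 h compound exposure at 37C; percent activity scaled between DMSO-treated cells and cell-free wells. Spheroid formats used cells pre-formed 14 days in stem cell media on hydrogel.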"}, "[12]": {"test": "Identifying Small Molecule Inhibitors of Pancreatic Cancer Stem Cells (SN12C, Adherent) (AID 1259358)", "in_short": "(§2)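 After a 4 h attachment period, compounds were pinned into wells and cultures held 48 h under standard incubator conditions. Viability was then measured as CellTiter-Glo luminescence following 10 min at room temperature.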"}, "[13]": {"test": "Identifying Small Molecule Inhibitors of Pancreatic Cancer Stem Cells (A278, Adherent) (AID 1259361)", "in_short": "as §2"}, "[14]": {"test": "qHTS Screen of the MIPE 4.0 Collection Against Ewings Sarcoma (RDES) (AID 1259252)", "in_short": "as §1"}, "[15]": {"test": "P-glycoprotein substrates identified in KB-3-1 adenocarcinoma cell line, qHTS therapeutic library screen (AID 1346986)", "in_short": "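Resistance attributable to P-gp was assessed by comparing AC50 in KB-8-5-11 with parental KB-3-1 and by tariquidar reversal. Cells were exposed 72 h and viability read by CellTiter-Glo.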"}}, "note": "Several values for one entry are separate records, joined by “and”; a condition that tells them apart may be missing. Identical values can stand only once. Records with an inconclusive call do not appear. Where a call stands in place of a potency, no number is given. Some structures have more than one record in an assay (separate samples or runs), and their calls can disagree. Activity calls are given as the source filed them. Unless noted, the call rests on the fitted dose curve; in most records, active means well fitted curve in the direction sought with a large enough effect; inconclusive means small, poorly fitted or top-dose-only effect, or another doubt; inactive means no such curve, though single readings can be large; an effect the other way counts as inactive or inconclusive. Wherever Potency is given: potency means the concentration at half of the fitted maximal effect.", "data": [{"smiles": "O=C(NCC1CCCCN1)c1cc(OCC(F)(F)F)ccc1OCC(F)(F)F", "note": "(stereo unspecified)", "values": [{"measurement": "viability (% of control)", "setting": "[1]", "result": 12.9, "unit": "%"}, {"measurement": "Potency", "setting": "[2]", "result": "inactive"}, {"measurement": "Potency", "setting": "[3]", "result": "inactive"}, {"measurement": "Potency", "setting": "[4]", "result": "inactive"}, {"measurement": "Potency", "setting": "[5]", "result": "inactive"}]}, {"smiles": "Cc1c(OCC(F)(F)F)ccnc1CS(=O)c1nc2ccccc2[nH]1", "note": "(stereo unspecified)", "values": [{"measurement": "viability (% of control)", "setting": "[1]", "result": 100, "unit": "%"}, {"measurement": "Potency", "setting": "[2]", "result": "inactive"}, {"measurement": "Potency", "setting": "[3]", "result": "inactive"}, {"measurement": "Potency", "setting": "[6]", "result": "inactive"}, {"measurement": "Potency", "setting": "[7]", "result": "inactive"}, {"measurement": "Potency", "setting": "[5]", "result": "inactive"}, {"measurement": "Potency", "setting": "[8]", "result": "inactive"}, {"measurement": "Potency", "setting": "[9]", "result": "inactive"}]}, {"smiles": "Cc1cccc(-c2[nH]ncc2-c2ccc3ncccc3n2)n1", "values": [{"measurement": "viability (% of control)", "setting": "[1]", "result": 106, "unit": "%"}, {"measurement": "Potency", "setting": "[2]", "result": "inactive"}, {"measurement": "Potency", "setting": "[3]", "result": "inactive"}, {"measurement": "Potency", "setting": "[10]", "result": "inactive"}, {"measurement": "Potency", "setting": "[4]", "result": "inactive"}, {"measurement": "Potency", "setting": "[11]", "result": "inactive"}, {"measurement": "Potency", "setting": "[12]", "result": "inactive"}, {"measurement": "IC50 (viability decrease)", "setting": "[13]", "result": "inactive"}, {"measurement": "Potency", "setting": "[8]", "result": "inactive"}]}, {"smiles": "Cc1nc2n(c(=O)c1CCN1CCC(c3noc4cc(F)ccc34)CC1)CCCC2", "values": [{"measurement": "viability (% of control)", "setting": "[1]", "result": 103, "unit": "%"}, {"measurement": "Potency", "setting": "[2]", "result": "inactive"}, {"measurement": "Potency", "setting": "[3]", "result": "inactive"}, {"measurement": "Potency", "setting": "[10]", "result": "inactive"}, {"measurement": "Potency", "setting": "[4]", "result": "inactive"}, {"measurement": "Potency", "setting": "[7]", "result": "inactive"}, {"measurement": "Potency", "setting": "[5]", "result": "inactive"}, {"measurement": "Potency", "setting": "[8]", "result": "inactive and 8.2 µM (active)"}]}, {"smiles": "CCOC(=O)C1=C[C@@H](OC(CC)CC)[C@H](NC(C)=O)[C@@H](N)C1", "values": [{"measurement": "viability (% of control)", "setting": "[1]", "result": 106, "unit": "%"}, {"measurement": "Potency", "setting": "[2]", "result": "inactive"}, {"measurement": "Potency", "setting": "[14]", "result": "inactive"}, {"measurement": "Potency", "setting": "[10]", "result": "inactive"}, {"measurement": "Potency", "setting": "[4]", "result": "inactive"}, {"measurement": "Potency", "setting": "[6]", "result": "inactive"}, {"measurement": "Potency", "setting": "[7]", "result": "inactive"}, {"measurement": "Potency", "setting": "[5]", "result": "inactive"}, {"measurement": "Potency", "setting": "[8]", "result": "inactive"}]}, {"smiles": "COc1c(O)cc2c(c1O)[C@@H]1O[C@H](CO)[C@@H](O)[C@H](O)[C@H]1OC2=O", "values": [{"measurement": "viability (% of control)", "setting": "[1]", "result": 97.8, "unit": "%"}, {"measurement": "Potency", "setting": "[2]", "result": "inactive"}, {"measurement": "Potency", "setting": "[14]", "result": "inactive"}, {"measurement": "Potency", "setting": "[10]", "result": "inactive"}, {"measurement": "Potency", "setting": "[4]", "result": "inactive"}, {"measurement": "Potency", "setting": "[7]", "result": "inactive"}, {"measurement": "Potency", "setting": "[5]", "result": "inactive"}, {"measurement": "Potency", "setting": "[8]", "result": "inactive"}]}, {"smiles": "COCCCOc1ccnc(CS(=O)c2nc3ccccc3[nH]2)c1C", "note": "(stereo unspecified)", "values": [{"measurement": "viability (% of control)", "setting": "[1]", "result": 104, "unit": "%"}, {"measurement": "Potency", "setting": "[2]", "result": "inactive"}, {"measurement": "Potency", "setting": "[14]", "result": "inactive"}, {"measurement": "Potency", "setting": "[4]", "result": "inactive"}, {"measurement": "Potency", "setting": "[6]", "result": "8.33 µM (active)"}, {"measurement": "Potency", "setting": "[7]", "result": "inactive"}, {"measurement": "Potency", "setting": "[5]", "result": "inactive"}, {"measurement": "Potency", "setting": "[15]", "result": "inactive"}, {"measurement": "Potency", "setting": "[8]", "result": "3.66 µM (active) and inactive"}]}]}
